As a reminder, the inhibition is the drop in the measured response relative to a control, in per cent. For orientation: viability means a read-out of living cells in per cent, often relative to untreated cells.

The nature of assay [1]: LFS_MB_1R medulloblastoma cell growth inhibition, synergistic combos for chromothripsis tumors, cisplatin or BGB combos (AID 1671452).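 Note: cells exposed for 96 hours before readout.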 To be noted: LFS_MB_1R medulloblastoma cells, stronger effect = higher value.
The nature of assay [2]: CRL2098 osteosarcoma cell growth inhibition, synergistic combos for chromothripsis tumors, BGB or cisplatin IC20 combos (AID 1671454).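 Note: cells exposed for 96 h before readout; 0% = vehicle DMSO and 100% = killing by high DMSO.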 The following applies: CRL2098 osteosarcoma cells, drug combinations, stronger effect = higher value.
Assay [3] can be described thus: HD-MB03 medulloblastoma cell growth inhibition, synergistic combos for chromothripsis tumors, BGB or cisplatin IC20 combos (AID 1671455; in the data active = inhibition above about 83%;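 note: 0% = vehicle DMSO and 100% = high DMSO as cytotoxic control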). The following applies: HD-MB03 medulloblastoma cells, stronger effect = higher value.
The nature of assay [4]: UWB1.289 ovarian carcinoma cell growth inhibition, synergistic combos for chromothripsis tumors, BGB or cisplatin combos (AID 1671456).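 Note: cells exposed to compound for four days; 0% = vehicle DMSO and 100% = killing by high DMSO.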 To be noted: UWB1.289 ovarian carcinoma cells, stronger effect = higher value.
Assay [5] is described as follows: LFS_MB_2R medulloblastoma cell growth inhibition, synergistic combos for chromothripsis tumors, cisplatin combos (AID 1671457).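 Note: cells exposed to compound for four days before readout.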 To be noted: LFS_MB_2R medulloblastoma cells, stronger effect = higher value.
Assay [6] is described as follows: UWB1.289_BRCA1 ovarian cancer growth, cell-based, BGB or cisplatin combinations (AID 1671459). To be noted: UWB1.289 BRCA1 ovarian carcinoma, drug combinations, stronger effect = higher value.
Assay [7] can be described thus: human astrocyte viability loss, single and combined drugs, cytotoxicity control for chromothriptic childhood tumor combination screen, cell-based, BGB or cisplatin IC20 combos (AID 1671460).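 Note: cells exposed to compounds for 96 hours before viability readout; 0% = vehicle and 100% = killing control.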 To be noted: Human astrocytes, drug combinations, stronger effect = higher value.
Assay [8] can be described thus: growth inhibition of CRL1545 osteosarcoma cells, cell-based, cisplatin and BGB IC20 combos (AID 1671464).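 Note: cells exposed to compound for 96 hours before readout; 0% = vehicle DMSO and 100% = high DMSO killing control.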 To be noted: stronger effect = higher value.
Assay [9] in a line: kinase inhibitors against Plasmodium liver-stage infection, cell-based, known kinase inhibitor set, luminescence, hepatoma host viability (AID 624392; call rule not given here;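 note: infected cells incubated roughly two days before readout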). To be noted: Plasmodium liver stage in hepatoma cells, luciferase luminescence, concentration not given here; liver cell % of control: measured here: host liver cell viability; parasite % of control: stronger effect = lower value.
The target in assay [10] is NAD(+) hydrolase SARM1 (Homo sapiens) (UniProt Q6SZW1). Description: SARM1 TIR NADase inhibitors, cell lysate, NAD-Glo luminescence (AID 1508614;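 active = compound whose remaining NAD level is above about 45 nM, limit read from the data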;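 note: higher remaining NAD means stronger inhibition of SARM1 NADase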). To be noted: SAM-TIR HEK293T lysate NADase, at 1 µM, stronger effect = higher value.
Sequence of NAD(+) hydrolase SARM1 (Homo sapiens) (Q6SZW1 whole entry, looked up): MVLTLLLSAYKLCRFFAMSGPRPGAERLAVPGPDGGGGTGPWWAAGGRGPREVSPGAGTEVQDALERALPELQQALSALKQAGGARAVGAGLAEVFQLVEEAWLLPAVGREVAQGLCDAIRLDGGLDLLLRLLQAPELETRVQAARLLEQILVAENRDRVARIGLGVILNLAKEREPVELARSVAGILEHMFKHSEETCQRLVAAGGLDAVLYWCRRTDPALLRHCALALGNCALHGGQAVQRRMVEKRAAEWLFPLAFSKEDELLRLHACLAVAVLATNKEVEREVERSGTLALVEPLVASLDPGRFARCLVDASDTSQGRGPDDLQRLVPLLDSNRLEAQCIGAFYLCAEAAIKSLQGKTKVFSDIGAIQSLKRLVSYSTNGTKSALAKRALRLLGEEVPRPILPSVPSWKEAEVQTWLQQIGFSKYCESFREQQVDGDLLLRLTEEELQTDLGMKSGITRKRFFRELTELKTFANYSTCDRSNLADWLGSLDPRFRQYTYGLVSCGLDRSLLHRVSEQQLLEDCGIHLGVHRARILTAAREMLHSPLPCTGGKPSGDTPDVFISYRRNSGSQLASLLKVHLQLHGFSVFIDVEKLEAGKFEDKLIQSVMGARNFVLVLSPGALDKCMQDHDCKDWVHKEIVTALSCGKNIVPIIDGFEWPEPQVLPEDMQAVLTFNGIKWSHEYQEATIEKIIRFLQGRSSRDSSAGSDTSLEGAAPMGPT
The nature of assay [11]: liver-stage malaria parasite growth inhibition, primary screen, cell-based, HepG2, luciferase luminescence, HepG2 viability (AID 624349; in the data active = parasite load remaining mostly below about 12%, no sharp cut-off; inactive = mostly above about 10%;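 note: 100% = mean of DMSO negative control wells on the same plate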). To be noted: P. berghei liver stage in HepG2, luciferase luminescence, concentration not given here; parasite load remaining: stronger effect = lower value; viability: measured here: HepG2 viability without parasites.
Assay [12] can be described thus: inhibitors of Cryptococcus chitosan production, flow cytometry, Cibacron Brilliant Red staining (AID 1347148; call rule not given here;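 note: compound exposure lasted three days at 37 degrees C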). To be noted: Cryptococcus neoformans chitosan, stronger effect = lower value; at 10 µM unless noted.
A short description of assay [13]: viability rescue of complex I mutant cybrids, primary screen, cell-based, galactose medium, ATP luminescence (AID 1645843;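 active = z-score of at least 1.8 in each of two replicates, scored against plate mean and spread of sample wells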;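 note: positive z means more ATP and so rescue of galactose-driven cybrid death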). To be noted: complex I mutant cybrid cells, 72 h, stronger effect = higher value.
A short description of assay [14]: hESC survival regulators, cell-based (AID 493140; call rule not given here;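 note: cells exposed to compounds for four days before counting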). To be noted: human embryonic stem cell survival screen; stronger effect = higher value.
In assay [15] the test system is Hepatitis C virus NS3 helicase. Kind of assay: HCV NS3 helicase inhibitors, primary screen, biochemical, fluorescence polarization, LOPAC1280 library (AID 687035; in the data active = inhibition above about 37%). The following applies: Purified HCV NS3 helicase, Cy5-dT15 ssDNA binding fluorescence polarization; stronger effect = higher value; concentration not given here. A general note: Polarisation of emitted light reports the rotation of a fluorescent probe.

A short description of assay [16]: Cy5 fluorescence quenching or enhancement artefacts, artefact control for HCV NS3 helicase inhibitor project, biochemical, LOPAC1280 (AID 687037; call rule not given here). The following applies: Cy5-DNA-NS3h complex fluorescence interference counterscreen. For orientation: Counterscreens check selectivity or assay interference.
The mark [17] stands for this setting: measured here: combination with BGB IC40, at 0.05 µM.
The mark [18] stands for this setting: measured here: combination with cisplatin, at 0.5 µM.
The mark [19] stands for this setting: measured here: combination with cisplatin, at 5 µM.
[20] abbreviates: measured here: combination with BGB at IC20, at 0.5 µM.
The mark [21] stands for this setting: measured here: combination with cisplatin at IC20, at 0.5 µM.
Setting [22] is: measured here: combo with BGB at IC20, at 0.5 µM.
Setting [23] is: measured here: combo with cisplatin at IC20, at 0.5 µM.
Where [24] appears, read: measured here: inhibition with BGB combination, at 0.05 µM.
The mark [25] stands for this setting: measured here: inhibition with cisplatin combination, at 0.05 µM.
Where [26] appears, read: BGB combination, concentration series, at 5 µM.
[27] abbreviates: cisplatin combination, concentration series, at 5 µM.
[28] abbreviates: measured here: combo with BGB IC20, at 0.5 µM.
[29] abbreviates: measured here: combo with cisplatin IC20, at 0.5 µM.
[30] abbreviates: measured here: with BGB IC20 combination, at 0.5 µM.
Where [31] appears, read: measured here: with cisplatin IC20 combination, at 0.5 µM.

“And” between values parts separate entries of the source, which are not always exact repeats. Equal values may be shown once. Where a structure was tested more than once in an assay, its records may differ in their call. The source made the active and inactive calls. Cut-off read from the data, not from the text of the source, unless noted: active = inhibition above about 80%; inactive = the rest. Where a SMILES comes first, the peptide text is derived from it. The star is where a group is joined. Cbz = O=C(OCc1ccccc1)*

With `C[C@@H]1CN(CC(=O)Nc2ccc3c(c2)Cc2cccc(-c4cc(=O)cc(N5CCOCC5)o4)c2S3)C[C@H](C)O1`, the inhibition is -8.44% (inactive) and -21% (inactive) in [1] (at 0.5 µM); 3.35% and -5.52% in assay [1] (setting [17]); -14.6% and -41.1% in assay [1] (setting [18]); -56% and -92.8% in assay [1] (setting [19]); -44.4% (inactive) and -42.5% (inactive) in [2] (at 0.5 µM); -21.5% and -30.1% in assay [2] (setting [20]). Besides, the inhibition in assay [2] (setting [21]) is -75.7% and -79.9%; in [3] (at 0.5 µM), -12% (inactive) and -9.56% (inactive); in assay [3] (setting [22]), -14.5% and -20%; in assay [3] (setting [23]) it was -16.9% and 0.275%; in [4] (at 0.5 µM), -15.2% (inactive) and 1.44% (inactive); in assay [4] (setting [24]), -5.12% and -6.06%. Moreover, the inhibition in [4] (setting [25]) was -21.5% and 20.1%; in assay [5] (at 0.5 µM), -9.09% (inactive) and -22.8% (inactive); in [5] (setting [18]) it was -17.7% and -28.5%; in assay [5] (setting [19]) it was 7.16% and -9%; in assay [6] (setting [26]), -11.5% and 19.3%; in [6] (at 0.5 µM) it was -16.3% (inactive) and -2.61% (inactive). Besides, the inhibition in [6] (setting [27]) is -2.71% and 10.4%; in assay [7] (at 0.5 µM), -26.1% (inactive) and -28.5% (inactive); in assay [7] (setting [28]), -42.3% and -37.5%; in assay [7] (setting [29]), -29% and -44.1%; in assay [8] (at 0.5 µM), 5.04% (inactive) and -9.72% (inactive); in assay [8] (setting [30]), 22% and -3.16%. The inhibition in assay [8] (setting [31]) was -5.11% and -14.8%; in assay [8] (single agent, at 0.05 µM), 7.16% and -18.1%; in [8] (single agent, at 5 µM), -20.2% and -4.99%.
Regarding `Cc1cn(-c2cc(NC(=O)c3ccc(C)c(Nc4nccc(-c5cccnc5)n4)c3)cc(C(F)(F)F)c2)cn1`, in assay [9], the liver cell % of control was 96.6% and 104% and 98.4%; the parasite % of control was 40.6% (inactive) and 49.1% (inactive) and 89.8% (inactive).
For `CC#CCn1c(N2CCC[C@@H](N)C2)nc2c1c(=O)n(Cc1nc(C)c3ccccc3n1)c(=O)n2C`, the remaining NAD in [10] was 10 nM (inactive).
For the compound `CC(=O)OC1C(C)OC(Oc2c(-c3ccc(O)cc3)oc3cc(O)cc(O)c3c2=O)C(O)C1OC(C)=O` (stereo unspecified), in assay [11], the parasite load remaining was 29.8% (inactive) and the viability came out at 85%.
As to `CC(C)C[C@@H](C=O)NC(=O)[C@H](CC(C)C)NC(=O)[C@H](CC(C)C)NC(=O)OCc1ccccc1` (Cbz-Leu-Leu-Leu-aldehyde), the fold fluorescence in [12] was 10.3 [at 105.1 µM] (inactive).
For `CC(C)n1c(/C=C/[C@H](O)C[C@H](O)CC(=O)O)c(-c2ccc(F)cc2)c2ccccc21`, in [11], the parasite load remaining was 134% (inactive) and the viability stood at 92.6%.
`CC(C)(C)c1nc2c3cc[nH]c(=O)c3c3cc(F)ccc3c2[nH]1`: in [11], the parasite load remaining was 88% (inactive) and the viability worked out at 127%. Further, in [9], the liver cell % of control was 205% and 286% and 305%; the parasite % of control is 128% (inactive) and 18.5% (inactive) and 5.35% (inactive).
As for `CC(C)=CC[C@@H](O)C1=CC(=O)c2c(O)ccc(O)c2C1=O`, in assay [11], the parasite load remaining is 4.44% (active) and the viability was determined as 99.5%. In addition, in [13], the z-score was -2.24 (inactive).
In the case of `CN(C)c1ccc(C(=O)NCCCCCCC(=O)NO)cc1`, the inhibition in assay [1] (at 0.5 µM) is 32.4% (inactive); in [1] (setting [17]) it was -37.9%; in assay [1] (setting [18]) it was 63.6%; in assay [1] (setting [19]), 97.6%; in assay [2] (at 0.5 µM), -26.1% (inactive); in assay [2] (setting [20]) it was -83.1%. Further, the inhibition in assay [2] (setting [21]) was 6.53%; in assay [3] (at 0.5 µM), 47.5% (inactive); in assay [3] (setting [22]), 38.6%; in [3] (setting [23]), 81.5%; in assay [4] (at 0.5 µM), 31% (inactive); in assay [4] (setting [24]) it was -11.2%. Further, the inhibition in assay [4] (setting [25]) was 3.19%; in assay [5] (at 0.5 µM) it was 15.7% (inactive); in assay [5] (setting [18]), 37.8%; in assay [5] (setting [19]), 95.1%; in [6] (setting [26]), 88.6%; in [6] (at 0.5 µM), 35.3% (inactive). Further, the inhibition in assay [6] (setting [27]) was 103%; in assay [7] (at 0.5 µM) it was 25.9% (inactive); in [7] (setting [28]) it was 24.7%; in [7] (setting [29]) it was 16.4%; in [8] (at 0.5 µM) it was 76.1% (inactive); in assay [8] (setting [30]), 71.1%. For the same compound, the inhibition in assay [8] (setting [31]) is 78%; in assay [8] (single agent, at 0.05 µM), 23%; in assay [8] (single agent, at 5 µM), 91.7%.
For the compound `CC(C)(C)c1cnc(CSc2cnc(NC(=O)C3CCNCC3)s2)o1`, in assay [9], the liver cell % of control was 42.1% and 45.4% and 53.6%; the parasite % of control is 0.331% (inactive) and 0.54% (inactive) and 1.3% (active).
In the case of `CC(C)c1nn(-c2c(Cl)cccc2Cl)c2nc(Cc3ccc(OCCO)cc3)[nH]c(=O)c12`, in assay [11], the parasite load remaining is 77.3% (inactive) and the viability is 79.7%.
In the case of `CCCCC(C)(C)[C@H](O)/C=C/[C@H]1[C@H](O)CC(=O)[C@@H]1C/C=C\CCCC(=O)O`, the survival in assay [14] was 68.2 (inactive).
In the case of `COc1cc2nccc(Oc3ccc(NC(=O)NC4CC4)c(Cl)c3)c2cc1C(N)=O`, in assay [9], the liver cell % of control was 83.2% and 92.7% and 92.2%; the parasite % of control is 3.46% (inactive) and 6.57% (inactive) and 21.7% (inactive).
`C=CC(=O)Nc1cc2c(Nc3ccc(F)c(Cl)c3)ncnc2cc1C#CC(C)(C)N1CCN(C)CC1`: in [9], the liver cell % of control is 44% and 49.4% and 70.7%; the parasite % of control is 0.362% (inactive) and 1.83% (inactive) and 6.99% (inactive).
Consider `Cn1c2ccccc2c2c3c(c4c5ccccc5n(CCC#N)c4c21)CNC3=O`, for which, in assay [11], the parasite load remaining was 110% (inactive) and the viability was found to be 92.8%. For the same compound, in assay [12], the fold fluorescence is 3.75 [at 132.1 µM] (inactive).
For `O=C1NC(=O)/C(=C/c2ccc3c(c2)OC(F)(F)O3)S1`, in [11], the parasite load remaining was 45.5% (inactive) and the viability came to 93.8%. The inhibition in [15] was -5% (inactive). Besides, in assay [16], the fluorescence ratio (interference) is 1 (inactive). Besides, in assay [13], the z-score was -0.34 (inactive).

The values are drawn from PubChem BioAssay.
